Hits are enriched below; roughly 2.9% of the tested compounds scored in any of these assays.
PME-1 primary = blocks human protein phosphatase methylesterase 1; recombinant PME-1, FP-Rh probe fluorescence polarization; inhibition, % at 5.9 µM; 320,000 compounds, 0.53% hits;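 active means inhibition above the campaign mean of all compounds plus 3 SD, cut at about 26% in these data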;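 further: competitive labeling of PME-1 active site by serine hydrolase directed probe; inhibitors block probe labeling so polarization falls and inhibition rises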
PAFAH1B3 inh = inhibitors of human PAFAH1B3; Q15102; recombinant PAFAH1B3, FP-rhodamine probe, fluorescence polarization; inhibition, % at 3.39 µM; 340,000 compounds, 0.28% hits; AID 492972;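 active means inhibition above the screen-wide average of all tested compounds plus 3 SD, cut at about 25% in these data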
Target sequence (Q15102 whole entry, looked up): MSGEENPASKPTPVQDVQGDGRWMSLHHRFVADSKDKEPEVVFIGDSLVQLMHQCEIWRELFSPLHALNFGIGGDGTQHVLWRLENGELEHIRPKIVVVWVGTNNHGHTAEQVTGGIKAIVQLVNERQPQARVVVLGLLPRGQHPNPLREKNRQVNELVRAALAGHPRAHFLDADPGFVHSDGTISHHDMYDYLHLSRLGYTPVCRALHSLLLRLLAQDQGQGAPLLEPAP
PAFAH1B2 FP inh = PAFAH1B2 (human) inhibition; inhibition, % at 3.39 µM; recombinant PAFAH1B2, FP-rhodamine activity probe, fluorescence polarization; 340,000 compounds, 1.2% hits; P68402; AID 492953;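 active means inhibition above the mean of all tested compounds plus 3 SD, cut at about 24% in these data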
Target sequence (P68402 whole entry, looked up): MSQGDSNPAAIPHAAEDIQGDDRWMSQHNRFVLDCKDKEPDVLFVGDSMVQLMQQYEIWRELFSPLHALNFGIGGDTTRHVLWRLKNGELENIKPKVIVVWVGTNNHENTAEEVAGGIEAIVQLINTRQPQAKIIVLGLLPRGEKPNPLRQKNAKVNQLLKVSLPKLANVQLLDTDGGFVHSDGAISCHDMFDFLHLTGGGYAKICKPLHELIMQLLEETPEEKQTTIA
PAFAH2 FP inh = PAFAH2 (human) inhibition | Q99487 | recombinant PAFAH2, FP-rhodamine activity probe, fluorescence polarization | inhibition, % at 3.39 µM | 340,000 compounds, 0.99% hits;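 active means inhibition above the mean over all tested compounds plus 3 SD, cut at about 30% in these data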;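 further: inhibitors block probe labeling of enzyme so polarization drops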
pPAFAH inh = pPAFAH (human) enzyme inhibition; inhibition, % at 3.39 µM; Q13093; recombinant pPAFAH, FP-rhodamine probe fluorescence polarization; 330,000 compounds, 1.5% hits;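 active means inhibition above the mean inhibition across the screen plus 3 SD, cut at about 25% in these data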;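 further: inhibitors block binding of the rhodamine activity-based probe so polarization drops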
Fam108B counter = counter-screen for RBBP9 inhibitors: inhibitors of mouse Fam108B. recombinant Fam108B, FP-Rh probe fluorescence polarization. inhibition, % at 9.51 µM. 300,000 compounds, 0.33% hits;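 active means inhibition above the screen mean inhibition plus 3 SD, computed separately per campaign, cut at about 18% in these data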;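 further: inhibitors lower polarization as less probe binds the enzyme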
A number is an active result.

How did CCNC(=O)CCSc1nnc(-c2ccco2)o1 do in these assays?
PME-1 primary: inactive; PAFAH1B3 inh: inactive; PAFAH1B2 FP inh: inactive; PAFAH2 FP inh: inactive; pPAFAH inh: inactive; Fam108B counter: inactive

What do the screens show for `Cc1ccc2[nH]cc(CCNS(=O)(=O)c3ccc(F)cc3)c2c1`?
PAFAH1B3 inh: inactive; PAFAH1B2 FP inh: 27; PAFAH2 FP inh: inactive

Results for Cc1ccc(CCNS(=O)(=O)c2ccc3c(c2)NC(=O)C(C)C(=O)N3)cc1 (stereo not drawn) ?
PME-1 primary: inactive; PAFAH1B3 inh: inactive; PAFAH1B2 FP inh: 27; PAFAH2 FP inh: inactive; pPAFAH inh: inactive; Fam108B counter: inactive

What do the screens show for `CN1C(=O)C(C)(C)c2cc(S(=O)(=O)NCCc3ccc(Cl)cc3)ccc21`?
PME-1 primary: inactive; PAFAH1B3 inh: inactive; PAFAH1B2 FP inh: 24; PAFAH2 FP inh: inactive; pPAFAH inh: 30; Fam108B counter: inactive

What do the screens show for `Cc1cc(C)c2c(N)c(-c3nc4ccccc4[nH]3)sc2n1`?
PME-1 primary: 29; PAFAH1B3 inh: inactive; PAFAH1B2 FP inh: inactive; PAFAH2 FP inh: inactive; pPAFAH inh: inactive; Fam108B counter: inactive

Results for Cc1nc2ccccn2c1-c1csc(Nc2cccc(O)c2)n1 ?
PAFAH1B3 inh: inactive; PAFAH1B2 FP inh: inactive; PAFAH2 FP inh: inactive

Results for O=C(O)c1ccccc1NS(=O)(=O)c1ccc(NN=Cc2ccccc2F)c([N+](=O)[O-])c1 ?
PAFAH1B3 inh: inactive; PAFAH1B2 FP inh: inactive; PAFAH2 FP inh: inactive; pPAFAH inh: 51

How did Cc1ccc(N(C(=O)Cn2nnc3ccccc32)C(C(=O)NCc2ccccc2)c2ccccn2)cc1 (stereo not drawn) do in these assays?
PME-1 primary: inactive; PAFAH1B3 inh: inactive; PAFAH1B2 FP inh: 26; PAFAH2 FP inh: inactive; pPAFAH inh: inactive; Fam108B counter: inactive

Results for COc1ccc(C2SCC(=O)N2Cc2ccccc2)cc1 (stereo not drawn) ?
PME-1 primary: inactive; PAFAH1B3 inh: inactive; PAFAH1B2 FP inh: inactive; PAFAH2 FP inh: inactive; pPAFAH inh: inactive; Fam108B counter: inactive

Results for O=C1CC[C@@H](CN(Cc2ccccn2)Cc2nc(Cc3cccc(C(F)(F)F)c3)no2)N1 ?
PME-1 primary: inactive; PAFAH1B3 inh: inactive; PAFAH1B2 FP inh: inactive; PAFAH2 FP inh: inactive; pPAFAH inh: inactive; Fam108B counter: inactive

Results for CCOC(=O)c1c(NC(=O)Cc2ccccc2)sc2c1CC(C)(C)NC2(C)C ?
PME-1 primary: inactive; PAFAH1B3 inh: inactive; PAFAH1B2 FP inh: inactive; PAFAH2 FP inh: inactive; pPAFAH inh: 32; Fam108B counter: inactive

How did CCN1CCN(C(=O)c2[nH]c3ccc(OC)cc3c2C)CC1 do in these assays?
PME-1 primary: inactive; PAFAH1B3 inh: inactive; PAFAH1B2 FP inh: inactive; PAFAH2 FP inh: inactive; pPAFAH inh: inactive; Fam108B counter: inactive

What do the screens show for `Cc1c(OC(C)C(=O)NC(Cc2c[nH]c3ccc(O)cc23)C(=O)O)ccc2c1oc(=O)c1ccccc12` (stereo not drawn)?
PME-1 primary: inactive; PAFAH1B3 inh: inactive; PAFAH1B2 FP inh: inactive; PAFAH2 FP inh: inactive; pPAFAH inh: inactive; Fam108B counter: inactive

How did COc1ccccc1NC(=O)c1ccc(NC(=O)COC(=O)C2CC2C)cc1 (stereo not drawn) do in these assays?
PME-1 primary: inactive; PAFAH1B3 inh: inactive; PAFAH1B2 FP inh: inactive; PAFAH2 FP inh: 43; pPAFAH inh: 34; Fam108B counter: inactive

Results for CCN1/C(=C/C=C/c2oc3ccc4ccccc4c3[n+]2CC)Oc2ccc3ccccc3c21 ?
PME-1 primary: inactive; pPAFAH inh: 42; Fam108B counter: 118

How did COc1ccc(/C=C/C(=O)OCC(=O)Nc2ccc(Cl)cn2)cc1 do in these assays?
PME-1 primary: inactive; PAFAH1B3 inh: inactive; PAFAH1B2 FP inh: inactive; PAFAH2 FP inh: inactive; pPAFAH inh: inactive; Fam108B counter: inactive

Results for COc1ccc(C(=O)OCC(=O)Nc2ccc(N3CCOCC3)cc2)cc1OC ?
PME-1 primary: inactive; PAFAH1B3 inh: inactive; PAFAH1B2 FP inh: inactive; PAFAH2 FP inh: inactive; pPAFAH inh: inactive

Results for O=C(COC(=O)/C=C/c1ccc(S(=O)(=O)N2CCOCC2)cc1)NCc1ccc(Cl)cc1 ?
PME-1 primary: inactive; PAFAH1B3 inh: inactive; PAFAH1B2 FP inh: inactive; PAFAH2 FP inh: inactive; pPAFAH inh: inactive; Fam108B counter: inactive

High-throughput results (PubChem BioAssay)
